Eight molecules from PubChem BioAssay (NCI) can be followed below.

What all share (assay): NCI-60 one-dose screen, 48 h (100 = growth as untreated, 0 = no growth, -100 = all killed)
Conditions in all cases: 10 µM unless noted

Test [1] relates to NCI-H23 lung.
Test [2] has as its system NCI-H226 lung.
The subject of test [3] is NCI-H322M lung.
The subject of test [4] is HOP-62 NSCLC.
Test [5] relates to NCI-H460 lung.
The subject of test [6] is NCI-H522 lung.
Test [7] concerns A549/ATCC NSCLC.
The subject of test [8] is 786-0 renal.
In test [9] the test system is COLO 205 colon.
The test system of test [10] is DU-145 prostate.
Test [11] concerns K-562 leukemia.
Test [12] concerns MALME-3M melanoma.
Test [13] has as its system MDA-MB-231 breast.
Test [14] relates to RXF 393 renal.
Test [15] relates to SF-268 CNS.
For test [16], the system named is SF-295 CNS.
The test system of test [17] is SF-539 CNS.
Test [18] concerns UACC-257 melanoma.
The test system of test [19] is M14 melanoma.
Test [20] deals with HCT-15 colon.

Structures are written as SMILES. The panel holds about 83,000 compounds, 20% with a hit somewhere; the sample as a whole holds those more often.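 Cells were grown in 96-well plates and exposed to the test compound at a single concentration for 48 hours; results are reported as percent growth, with values below 10 considered active.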 Unmarked numbers belong to inactive results. Calls of active or inactive are those of the source.

On to `Clc1cc(Cl)c(OCC#CI)cc1Cl`, for which the growth in test [1] is 97.3%; in test [2], 43.1%; in test [3], 127%; in test [4] it was 108%; in [5], 100%; in test [6], 18%. Also, the growth in [7] was 101%; in [8], 98.9%; in test [9], 5.9% (active); in test [10], 86.8%; in test [11], 69.5%; in [12] it was 0.95% (active). Also, the growth in [13] is 83.2%; in test [14] it was -11.9% (active); in test [15], 98.6%; in [16], 101%; in [17] it was 33.2%; in test [18], -3.08% (active). Also, the growth in [19] was 37.7%; in test [20] it was 42.1%.

For `COc1cccc2c1C(=O)c1c(O)c3c(c(O)c1C2=O)C[C@@](O)(/C(C)=N/NC(=O)c1cccc([N+](=O)[O-])c1)C[C@@H]3OC1CC(N)C(O)C(C)O1` (stereo partly drawn), the growth is -33.6% (active) in test [1]; -67.4% (active) in test [2]; -3.02% (active) in test [3]; -23.8% (active) in test [4]; -38.5% (active) in test [5]; -61% (active) in [6]. For the same molecule, the growth in test [7] is -53.4% (active); in [8] it was -24.6% (active); in [9], -98.1% (active); in test [10], -49.7% (active); in test [11], -75.7% (active); in test [12] it was -93.6% (active). Further, the growth was -5.42% (active) in [13]; -64.9% (active) in [14]; -20% (active) in test [15]; -38.5% (active) in test [16]; -25.7% (active) in test [17]; -37.4% (active) in test [18]. For the same molecule, the growth in [19] is -43.8% (active).

On to `NC(=O)c1ncn([C@@H]2O[C@H](CO)[C@@H](O)[C@H]2O)n1`, for which the growth in test [1] is 99.1%; in [2] it was 106%; in [3] it was 88.3%; in test [4], 97.2%; in [5], 100%; in [6] it was 70.6%. Further, the growth in [7] is 91.2%; in test [8] it was 95.6%; in [9] it was 82.6%; in [10], 82.7%; in test [11], 88.3%; in test [12], 92.7%. Also, the growth was 89.5% in test [13]; 119% in [14]; 109% in test [15]; 95.5% in test [16]; 108% in test [17]; 103% in [18]. Besides, the growth in [19] is 98.8%; in [20] it was 83.7%.

Take `COC(=O)C[C@@H]1CC=CC(=O)/C1=C(O)/C=C/c1ccccc1`: the growth in test [1] was -43.4% (active); in test [2], -40.6% (active); in [3], -14.4% (active); in test [4], -42.8% (active); in [5], -42.5% (active); in test [6] it was -64.2% (active). Moreover, the growth in test [7] was -0.275% (active); in test [8], -77.5% (active); in test [9], -57.2% (active); in test [10], -28.4% (active); in [11] it was 3.07% (active); in [12], -60% (active). Moreover, the growth in test [13] is -63% (active); in [14] it was -83.6% (active); in test [15], 22.3%; in [16] it was -14.6% (active); in test [17] it was -39.1% (active); in [18], -39.3% (active). In addition, the growth in test [19] is -70.2% (active); in test [20] it was -53.9% (active).

Turning to `O=C1/C(=C/c2ccc([N+](=O)[O-])o2)Oc2ccc(Cl)cc21`, the growth is 21.3% in [1]; -7.54% (active) in test [2]; 79% in test [3]; 74.5% in [4]; 75.4% in [5]; -84.4% (active) in test [6]. In addition, the growth was 92.4% in test [7]; -53.7% (active) in test [8]; -57.8% (active) in [9]; 35.7% in test [10]; -30.1% (active) in test [11]; -45.6% (active) in [12]. The growth in test [13] is -61.9% (active); in test [14] it was -72.2% (active); in [15], -52% (active); in test [16], 103%; in test [17] it was -25.6% (active); in test [18], -2.07% (active). Further, the growth in test [19] is -18.8% (active).

For the molecule `Cc1nnc(Nc2ccc(NC(=O)Nc3ccc(Cl)cc3)cc2)c2ccccc12`, the growth was 48.8% in [1]; 71.9% in test [2]; 47.8% in test [3]; 4.62% (active) in test [4]; 26.1% in [5]; 30.3% in [6]. Moreover, the growth in test [7] was 26.4%; in [8], -27.8% (active); in test [9], 28.2%; in test [10] it was 57.8%; in [11], -16.7% (active); in [12], -9.9% (active). In addition, the growth was 23.1% in test [13]; -39.7% (active) in test [14]; 48.7% in [15]; 4.8% (active) in [16]; 16.2% in test [17]; 73.8% in test [18]. The growth was 37.3% in [19] and 6.39% (active) in [20].

As to `O=C(Nc1ccc(Oc2ccc(NC(=O)Nc3ccc([N+](=O)[O-])cc3)cc2)cc1)Nc1ccc([N+](=O)[O-])cc1`, the growth in test [1] is -17.8% (active); in test [2] it was 24.4%; in test [3], 22.6%; in [4], -25% (active); in test [5], 2.83% (active); in [6] it was -15.3% (active). For the same molecule, the growth is 7.01% (active) in test [7]; -1.95% (active) in [8]; -51.1% (active) in test [9]; 17.3% in test [10]; -4.47% (active) in test [11]; -3.45% (active) in test [12]. In addition, the growth in test [13] is 35.1%; in test [14], 28.7%; in test [15], 19.7%; in test [16], 22%; in [17] it was 24.9%; in test [18] it was -20.9% (active). Also, the growth in [19] was 5.41% (active); in [20], 10.3%.

`CCCn1cnc2c1c(=O)n(CCCCC(C)=O)c(=O)n2C`: the growth in test [1] is 105%; in test [2], 100%; in [3], 97.4%; in [4], 101%; in [5], 103%; in test [6], 113%. In addition, the growth in test [7] was 95.8%; in test [8], 104%; in test [9], 104%; in test [10] it was 118%; in test [11], 90.9%; in [12], 113%. The growth was 104% in [13]; 103% in test [14]; 99.3% in test [15]; 118% in [16]; 101% in test [17]; 102% in [18]. The growth in test [19] was 104%; in [20], 103%.
